From PubChem BioAssay (NCATS) come the findings set out here.

Results filed as inconclusive are left out. Values without a mark were called inactive. Calls come from the whole dose curve; as a rule, active = well fitted inhibition curve with a large enough effect; inconclusive = small, poorly fitted or top-dose-only effect; inactive = no such curve, though single readings can be large or run the other way.

Chain of Rap guanine nucleotide exchange factor 3 (Homo sapiens) (O95398 whole entry, looked up): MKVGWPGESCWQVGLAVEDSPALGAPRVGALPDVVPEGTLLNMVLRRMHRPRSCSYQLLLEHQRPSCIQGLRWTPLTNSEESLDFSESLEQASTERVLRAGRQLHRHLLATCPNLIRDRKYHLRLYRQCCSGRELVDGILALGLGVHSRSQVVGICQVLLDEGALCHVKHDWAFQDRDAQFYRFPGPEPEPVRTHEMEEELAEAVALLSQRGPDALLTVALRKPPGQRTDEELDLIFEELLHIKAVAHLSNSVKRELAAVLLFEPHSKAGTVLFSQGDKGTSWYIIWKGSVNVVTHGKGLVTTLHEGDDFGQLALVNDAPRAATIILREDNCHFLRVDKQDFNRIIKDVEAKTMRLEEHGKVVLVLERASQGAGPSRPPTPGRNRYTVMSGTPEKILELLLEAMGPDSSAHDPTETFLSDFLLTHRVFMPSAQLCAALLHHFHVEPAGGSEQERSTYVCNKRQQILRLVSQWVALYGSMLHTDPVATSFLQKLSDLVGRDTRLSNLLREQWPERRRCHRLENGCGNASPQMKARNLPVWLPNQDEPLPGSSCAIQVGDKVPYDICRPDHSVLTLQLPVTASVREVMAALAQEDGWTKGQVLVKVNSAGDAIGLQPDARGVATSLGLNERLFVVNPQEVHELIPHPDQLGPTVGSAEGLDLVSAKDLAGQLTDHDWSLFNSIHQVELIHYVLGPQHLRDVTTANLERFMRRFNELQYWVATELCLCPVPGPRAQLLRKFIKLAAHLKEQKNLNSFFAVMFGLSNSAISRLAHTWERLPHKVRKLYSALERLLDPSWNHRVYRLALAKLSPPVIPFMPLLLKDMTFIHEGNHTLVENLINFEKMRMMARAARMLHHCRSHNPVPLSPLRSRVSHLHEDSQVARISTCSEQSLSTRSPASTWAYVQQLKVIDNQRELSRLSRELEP

This assay addresses Rap guanine nucleotide exchange factor 3 (Homo sapiens) (UniProt O95398). The experiment in a line: Counterscreen qHTS for antagonist of cAMP-regulated guanine nucleotide exchange factor 3 (EPAC1) (AID 1645888).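 Note: fluorescence loss as bound BODIPY-GDP is released from Rap1B; % of control where 0% means no effect.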 The following applies: Rap1B-BODIPY-GDP nucleotide exchange, fluorescence; series mostly up to 154 µM; activity change, negative = inhibition: at the top concentration. The procedure, abridged: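 Rap1B–BODIPY-GDP (250 nM) with 50 uM GDP; compounds pin-transferred to 9.74 nM–152 uM final (activator) or from 7.32 nM upwards (inhibitor). Fluorescence Ex/Em 480/540 nm read at 5 and 30 min, then after adding cAMP or buffer, at room temperature.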
Background: The purpose of a counterscreen is to sort out artefacts and off-target activity.
With `COc1ccc(N2CCN(C(c3ccccc3F)c3sc4nc(-c5ccco5)nn4c3O)CC2)cc1` (centres undefined), the “activity change, negative = inhibition” value was 14.5%.

For the compound `Nc1c(C(=O)Nc2ccc3c(c2)OCCO3)nnn1Cc1cccc(Br)c1`, the activity change, negative = inhibition was -24.5% [at 30.8 µM].

Consider `CC1(c2ccccc2)CC(C)(C)N2C(=O)Cc3cccc1c32` (centres undefined), for which the “activity change, negative = inhibition” value was -18.9%. Next, `COc1ccc(-n2ccn(Cc3ccccc3Cl)c(=O)c2=O)cc1OC`: 17.3%.

As to `Clc1ccc(CSc2nncn3c2cc2occc23)cc1`, the “activity change, negative = inhibition” value is 35.2%. Next, `O=c1nc2s/c(=C\c3ccc(-c4ccccc4[N+](=O)[O-])o3)c(=O)n2nc1-c1ccccc1`: 117%.

On to `O=C1C(c2ccccc2)=[N+]([O-])c2ccccc21`, for which the “activity change, negative = inhibition” value is 22.4%.

On to `C[C@H](c1ccccc1)N1C[C@@H](COCc2ccccc2)Oc2cc(N3CC[C@@H](O)C3)ccc2S1(=O)=O`, for which the “activity change, negative = inhibition” value was -20.6%. Take `O=C(OCc1ccc([N+](=O)[O-])cc1)c1cc(=O)c2ccccc2o1`: the “activity change, negative = inhibition” value is 28.3%. Next, `Cc1c(Cl)cccc1NC(=O)CN(CCc1ccccc1)S(=O)(=O)c1ccccc1`: 17%; `Cc1ccc2cc(CN(Cc3ccco3)C(=O)c3ccco3)c3nnnn3c2c1`: 7.59%.

In the case of `C=CCSc1nc(-c2ccc(OC)cc2)c(C#N)c(=O)n1CC=C`, the activity change, negative = inhibition is -30% [at 30.8 µM].

Turning to `CCc1ccccc1Oc1nc(NC(C)C)nc2ccsc12`, the activity change, negative = inhibition was -29.4% [at 30.8 µM].

As for `CCN(CC(=O)Nc1c(F)cccc1F)C(=O)CCc1nc2sc3c(c2c(=O)[nH]1)CCCC3`, the “activity change, negative = inhibition” value was -9.39%. Consider `N#C/C(=C/c1ccc(O)c(O)c1)c1nc2ccccc2[nH]1`, for which the “activity change, negative = inhibition” value was 17.7%. Next, `COc1ccc(NC(=O)COc2ccccc2C#N)c(S(=O)(=O)N2CCCCC2)c1`: -7.41%; `CSc1nc2c(c(C(F)(F)F)n1)CC(C)CC2` (centres undefined): 5.07%; `CCSc1nnc(NC(=O)C2CCN(S(=O)(=O)c3ccccc3C(F)(F)F)CC2)s1`: 7.56%.

Turning to `COc1ccc(C(=O)c2ccccc2)c2c(O)ccc(C(=O)c3ccccc3)c12`, the “activity change, negative = inhibition” value was 10.8%. Next, `CC(Oc1ccc(-c2nnco2)cc1)C(=O)N1CCOCC1` (centres undefined): -10.9%; `CCN(CC)S(=O)(=O)c1cccc(-c2nnc(SCC(N)=O)n2C)c1`: -0.417%.

With `Cc1ccc(NC(=O)Cn2nc(C)c3nn(-c4ccc(Cl)cc4)c(C)c3c2=O)cc1F`, the “activity change, negative = inhibition” value is 15.9%. Next, `COc1ccc(-c2n[nH]c3c2C(c2ccc(Cl)cc2Cl)NC3=O)cc1` (centres undefined): 16.3%. Next, `CCCc1cc(C(=O)Nc2ccccc2C(=O)OC)no1`: 9.63%. Regarding `CC1=C(C(=O)OC2CCCC2)C(c2c(Cl)cccc2Cl)CC(=O)N1` (centres undefined), the “activity change, negative = inhibition” value was 2.64%. Next, `O=C(CCN1C(=O)/C(=C/c2cccs2)SC1=S)Nc1ccc(C(=O)O)c(O)c1`: 19.6% [at 30.8 µM]; `Cc1ccc(OCCn2cccn2)c(C)c1`: -0.285%; `CCOC(=O)[C@@H](NC(=O)/C=C/[C@H]1O[C@@H](n2cc(C)c(=O)[nH]c2=O)C[C@@H]1O)C(C)C`: 14.5%.

Take `Cc1c(NC(=O)/C=C/c2cn(-c3ccccc3)nc2-c2ccccc2)c(=O)n(-c2ccccc2)n1C`: the activity change, negative = inhibition is -4.59% [at 30.8 µM]. For `CSc1nc(N2CCOCC2)c2c3c(sc2n1)CCC3`, the “activity change, negative = inhibition” value is -12.5%. Turning to `COCC(=O)Oc1c(Sc2ccc(C)cc2)c(C)nn1C(C)(C)C`, the “activity change, negative = inhibition” value is 13.6%. Next, `COc1ccc(S(=O)(=O)N2CCC[C@H]2C(=O)N2CCC[C@H]2C(=O)NCc2ccccc2)cc1C`: -5.32% [at 30.8 µM]; `CCc1nn2c(-c3ccccc3OC)ccnc2c1-c1ccccc1`: -7.84%.

On to `CC1(C)CC(=O)C=C(c2ccc(F)cc2OCc2ccccc2)C1`, for which the “activity change, negative = inhibition” value was -15.3%. Turning to `Oc1ccc(-c2c(-c3ccsc3)sc3ccccc23)cc1`, the activity change, negative = inhibition was -8.26% [at 30.8 µM]. As to `N#Cc1cc2c(=O)n3ccccc3nc2n(-c2nnc(SCc3ccccc3Cl)s2)c1=O`, the “activity change, negative = inhibition” value is 16.7%. As for `O=C1CNC(=O)c2c(nc3n2CCC3)N1`, the “activity change, negative = inhibition” value is -2.47%. Next, `COC(CNC(=O)c1ccc2c3c(onc13)-c1ccccc1C2=O)OC`: -7.6%; `CCCn1c(CN2CCN(C(=O)c3ccco3)CC2)nc2c1c(=O)n(C)c(=O)n2C`: 5.27%.
